# Screening data from PubChem BioAssay.
# aSyn 5UTR act – Activators via SNCA 5'UTR binding, MLPCN. hit rate 7.1% among 300,000. alpha-synuclein 5'UTR reporter, activators screen. activity score, % (tested at 7.5 µM), hits read low; in the data active means activity score below about -60%
# * = called active by the depositor. A selection follows.
SMILES,aSyn 5UTR act
CC(C)C(=O)NC(c1ccc(Cl)cc1Cl)c1ccc2cccnc2c1O (stereo not drawn),92
S=c1nc2ccccc2c2nc(-c3ccccc3)[nH]n12,-64*
Cc1nc(-c2ccccn2)sc1C(=O)Nc1ccc(F)cc1F,-127*
CCC(=O)NC(c1ccc(C)cc1)c1cc([N+](=O)[O-])c2cccnc2c1O (stereo not drawn),64
CCC(C)Nc1nc(N)c([N+](=O)[O-])c(NCc2ccccc2)n1 (stereo not drawn),65
CCOC(=O)CCn1nc(-c2ccc(Cl)cc2)cc1N,-129*
Nc1nonc1-n1nnc(C(=O)N/N=C/c2ccc(OCc3ccc(F)cc3)cc2)c1COc1ccccc1,-122*
CCC1=[N+](CC(=O)c2ccc(C)cc2)CCn2cccc21,-123*
Cc1ccc2cc3cc(C(=O)N4CCCCC4C)oc3nc2c1 (stereo not drawn),-200*
O=c1oc2cc(Cl)ccc2n1CSc1nc2ccccc2s1,-165*
CSC1=NC(C)(C)CC2(C)Nc3ccccc3N12 (stereo not drawn),-88*
COc1ccc(-n2ncc3c(NCc4ccc5c(c4)OCO5)ncnc32)cc1,-109*
COc1ccc(/C=C/c2nc3ccccc3n2C)cc1,109
COC(=O)c1cc(-c2ccc(OC)cc2)n[nH]1,-103*
COc1ccc(Nc2oc(COc3ccc(Cl)cc3)nc2C#N)cc1,91
Nc1[nH]n(-c2ccccc2)c(=O)c1N=Nc1ccc2ncsc2c1,-78*
O=C(/C=C/Nc1ccccc1C(=O)O)c1cccs1,-72*
COc1ccc(Nc2oc(COc3ccccc3OC)nc2C#N)cc1,98
O=C(c1ccc2oc(CCCc3ccccc3)nc2c1)N1CCCC(CCCO)C1 (stereo not drawn),-65*
O=C(Nc1nc2ccccc2[nH]1)c1ccc(F)c(S(=O)(=O)N2CCOCC2)c1,-99*
CCOc1ccccc1NC(=O)Nc1ccc(Cl)cc1,-78*
CC(=O)c1cccc(NS(=O)(=O)c2ccc3c(c2)N(C(C)=O)CCO3)c1,-70*
COc1ccc(/C(N)=N/OC(=O)CCc2ccccc2)cc1,-100*
Cc1ccc(C2=Nc3ccccc3SC(c3cccc([N+](=O)[O-])c3)C2)cc1 (stereo not drawn),-113*
O=C(/C=C/c1cccc2ccccc12)N1CCOCC1,-63*
SMILES,aSyn 5UTR act
CCOc1cccc2cc(-c3nnc(NCc4ccco4)s3)c(=O)oc12,-171*
COC(=O)c1ccc(C)c(NS(=O)(=O)c2ccc(OC)cc2)c1,82
COc1ccc(C2=NN(C(=O)CN3CCOCC3)C(c3nc4ccccc4[nH]3)C2)cc1 (stereo not drawn),-72*
O=C1C(Nc2ccccc2)=C(NS(=O)(=O)c2ccccc2)C(=O)c2ccccc21,-75*
COc1ccc(C(=O)/C(=C\c2ccco2)N2C=CC=CC2=C(C#N)C#N)cc1,77
C/C(=N\Nc1ccc([N+](=O)[O-])cc1)c1ccc2c(c1)OCO2,-119*
CCc1ccc(NC(=O)C2(C)Cc3ccccc3C(=O)O2)cc1 (stereo not drawn),-142*
CCOc1ccc(C(=O)Nc2ccccc2C(=O)O)cc1,-89*
Cc1cc(C)c(NN=c2c(=O)c3ccccc3c2=O)c(C)c1,-125*
COc1ccccc1CNC(=O)CN1C(=O)c2cccc(N)c2C1=O,-65*
Cc1ccsc1/C=N/NC(=O)c1sccc1C,-167*
COc1ccc(OC)c(Nc2nc(-c3sc(NC(=O)CC(C)C)nc3C)cs2)c1,58
O=[N+]([O-])c1ccc2c(c1)nc1n2CCN(C2CCCCC2)C1,-127*
CSc1cccc(NC(=O)Nc2ccccc2)c1,-111*
COc1cccc(-c2ccc(-c3noc(-c4cccs4)n3)c(OC)n2)c1,-85*
O=C(Nc1ccc(Br)cc1)C1OCCc2ccccc21 (stereo not drawn),-84*
CC(C)OC(=O)CSc1nc2c(cc1C#N)CCCCC2,-166*
COc1ccccc1Nc1nc(-c2cccnc2)cs1,-110*
CN(C)CCCN(C(=O)c1ccc2c(c1)CCCC2)c1nc2ccc(F)cc2s1,-157*
Cc1ccc(C(=O)Nc2cccc3cccnc23)cc1C,-87*
O=C(CSc1ccccc1)Nc1ccc2c(c1)OCCO2,-63*
Cc1cc(N/N=C/c2c(O)ccc3ccccc23)nc(-c2ccccc2O)n1,72
Cc1cccc2c1cnn2C(=O)Nc1ccccc1Br,-125*
Cc1ccc(NC(=O)C(=O)NCc2ccccn2)cc1,-110*
CN(C)c1ccc(CCc2ccc(N)cc2)cc1,84
SMILES,aSyn 5UTR act
CC1(C)Cc2nc3nc(SCC(=O)Nc4ccccc4)nc(N)c3cc2CO1,-68*
C/C(=N/NC(=O)c1ccoc1C)c1ccc(N2CCOCC2)cc1,-131*
COc1ccc(-c2nc(NC(=O)CSc3nnc(C)s3)ns2)cc1,-70*
Clc1ccccc1N1CCN(Cc2c[nH]c3ccccc23)CC1,64
Cc1cccc(C(=O)n2c(=S)nc3ccccn32)c1,-102*
O=C(Nc1nc(-c2ccccn2)cs1)c1ccccc1-n1cnnn1,98
COc1ccc(/C=C(\C#N)c2nc3ccccc3[nH]2)cc1O,-144*
COc1ccc(C(=O)Nc2ccc(SC(F)F)cc2)cc1,-160*
Cc1cnc(NC(=O)CSc2ccccc2)s1,-108*
CN(C)c1ccc(CNc2nc3ccccc3s2)cc1,80
Cc1cccc(Oc2coc3cc(OC(=O)c4cncc(Br)c4)ccc3c2=O)c1,-73*
Cc1cn(CCC(=O)Nc2ccc(N3CCOCC3)cc2)c2ccccc12,-128*
Cc1cc(NC(=O)c2cc(C(C)C)on2)no1,-140*
Cc1ccc(C(=O)COc2ncnc3cc(Cl)ccc23)cc1,-76*
CCc1ccc2[nH]c(C(=O)Nc3ccc(C)c(F)c3)cc2c1,-109*
COc1cccc(/C=C/C(=O)c2ccc3c(c2)OCCO3)c1OC,-307*
COc1ccc(-c2csc(-c3cccs3)n2)c(OC)c1,-126*
CCCCN=C1NN=C(c2cccc([N+](=O)[O-])c2)CS1,-68*
O=C(NC1CCCC1)C1CC(c2ccc(F)cc2)=NO1 (stereo not drawn),-108*
Cc1ccc(O)c(NC(=O)c2noc3c2CCc2ccccc2-3)c1,-122*
S=c1nc(NCCc2ccccc2Cl)c2ccccc2[nH]1,-114*
Cc1ccc(OCC(=O)N2CCOCC2)cc1C,-68*
COc1ccccc1-c1noc(-c2ccccc2)n1,-126*
CC(=O)Nc1nc(C)c(-c2nc3ccc([N+](=O)[O-])cc3[nH]2)s1,-81*
OC(c1cc(-c2ccc(Cl)cc2)nc2ccccc12)C1CCCCN1 (stereo not drawn),96
SMILES,aSyn 5UTR act
O=C(N/N=C/c1cc([N+](=O)[O-])ccc1O)c1cccc(NC(=O)c2cccc(Cl)c2)c1,60
CCc1nc2oc3ccccc3c(=O)c2c(=O)n1-c1ccccc1,-315*
Cc1ccc(-c2csc(/C(C#N)=C(\O)CCl)n2)cc1,-96*
Oc1ccccc1CNc1ccc(OC(F)(F)F)cc1,-72*
CCCCN=C1NN=C(c2ccc(C)c(C)c2)CS1,-162*
CC(NS(=O)(=O)c1cccc(Cl)c1)C(=O)Nc1ccc(-c2nc3ccccc3s2)cc1 (stereo not drawn),-139*
CC(=O)c1ccc(OCc2cc(C(=O)N3CC[C@@H]4CCCC[C@H]4C3)no2)cc1,-126*
CCc1ccc2nc(/N=C(\N)NC(=O)c3ccccc3)nc(C)c2c1,-120*
CCc1ccccc1NC(=O)c1cc(-c2ccc(OC)cc2)on1,-77*
c1ccc(SCc2nc3ccccc3s2)nc1,-113*
